Compound activity deposited in PubChem by National Center for Advancing Translational Sciences (NCATS).
In the library only some 3.8% were active in any assay of this set; here they are far more common.
TGFb SMAD3 inh: blocks TGF-b signaling | HepG2 CAGA-GFP TGF-b/SMAD3 reporter, GFP fluorescence, 18 h; TGF-beta stimulated, 500 pg/mL final | Potency, µM (series often up to 46.1 µM), without a hit: at the top dose activity, negative = inhibition, actives largely listed as inhibitors | 410,000 compounds, 1.2% hits | AID 588855; note: % is set by controls: 0 for no effect and ±100 for the full control effect; nearly all actives have a fitted effect of over 65% in size
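HEPG2 CAGA-GFP, 1000 cells/well; 2 h settle, 37 C; cpd via pin tool; TGF-b 500 pg/mL final; 18 h, 37 C; GFP imaging ex488/em500-530; %Activity normalised to -TGF-b and +DMSO controls; CRC fit, curve class.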
HepG2 tox: counter-screen for TGF-b inhibitors: cytotoxicity in HepG2 cells; HepG2 CAGA-GFP viability, ATP luminescence, 18 h; Potency, µM (series often up to 46.1 µM), inactives show at the top dose activity change, negative = cytotoxicity, most hits filed as cytotoxic; 410,000 compounds, 0.76% hits
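HepG2 CAGA-GFP cells (1000/well, DMEM with 1% FBS) received compound, then TGF-beta at 500 pg/mL final, and were incubated 18 hours at 37 degrees C. Viability was read by CellTiter-Glo luminescence. Media-only wells were set as complete cell-killing and DMSO as no toxicity.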
S2 tox: cell viability loss in ATXN counter-screen. S2 cells (HEK-293 line with an ATXN2-luciferase reporter) viability, CellTiter-Fluor protease fluorescence, 24 h. Potency, µM (top dose mostly 56.7 µM), most hits filed as cytotoxic. 400,000 compounds, 0.49% hits. AID 651635; note: nearly all actives have a fitted effect of over 40% in size
Nrf2 inh: inhibitors of Nrf2 signaling; 360,000 compounds, 2.1% hits; Potency, µM (series often up to 46 µM), for the others: at the top dose activity change, negative = inhibition, hits mostly inhibitors; A549 ARE-Fluc reporter, luciferase luminescence, 18-24 h; note: % is set by controls: 0 for no effect and ±100 for the full control effect; nearly all actives have a fitted effect of over 60% in size
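Cells were seeded and rested 2 h, then exposed to compounds for 18-24 h. CellTiter-Fluor was read first as a viability measure. BugLite was added 15 min before the final luminescent read of ARE-luciferase activity in A549 cells.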
ATXN2 expr inh: ATXN2 expression inhibition. HEK-293 ATXN2-luciferase reporter, luminescence, 24 h. 360,000 compounds, 0.72% hits. Potency, µM (highest dose often 57 µM), without a hit: at the highest dose activity change, negative = inhibition, usual class: inhibitors; note: % is set by controls: 0 for no effect and ±100 for the full control effect; nearly all actives have a fitted effect of over 55% in size
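qHTS (up to 57 uM final) was run with 24 h compound exposure of reporter cells at 37 °C. Each well was multiplexed: SteadyGlo luminescence measured ATXN2-luciferase expression after a fluorogenic Gly-Phe-AFC viability readout (25 uM final).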
A549 tox-1: counter-screen for Nrf2 inhibitors: cytotoxicity in A549 cells; A549 ARE-Fluc cells, CellTiter-Fluor viability, 18-24 h; Potency, µM (series often up to 46 µM), for the others: at the highest dose activity change, negative = cytotoxicity, most hits filed as inhibitors; 390,000 compounds, 0.16% hits; AID 504648; note: % is set by controls: 0 for no effect and ±100 for the full control effect
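Cytotoxicity counterscreen: CellTiter-Fluor fluorescence was measured in A549 ARE_Fluc cells after 18-24 h of compound exposure in a concentration series. The subsequent BugLite luminescent read reports ARE-luciferase activity.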
FLuc enzyme inh: firefly luciferase inhibition, Nrf2 hit validation; shares compounds with Nrf2 inh; purified firefly luciferase, luminescence inhibition; Potency, µM (titrated, usually from 57.5 µM), for the others: at the top dose activity change, negative = inhibition, hits mostly inhibitors; 1,400 compounds, 4% hits; AID 720522; note: % is set by controls: 0 for no effect and ±100 for the full control effect; nearly all actives have a fitted effect of over 65% in size
Target sequence (P08659 whole entry, looked up): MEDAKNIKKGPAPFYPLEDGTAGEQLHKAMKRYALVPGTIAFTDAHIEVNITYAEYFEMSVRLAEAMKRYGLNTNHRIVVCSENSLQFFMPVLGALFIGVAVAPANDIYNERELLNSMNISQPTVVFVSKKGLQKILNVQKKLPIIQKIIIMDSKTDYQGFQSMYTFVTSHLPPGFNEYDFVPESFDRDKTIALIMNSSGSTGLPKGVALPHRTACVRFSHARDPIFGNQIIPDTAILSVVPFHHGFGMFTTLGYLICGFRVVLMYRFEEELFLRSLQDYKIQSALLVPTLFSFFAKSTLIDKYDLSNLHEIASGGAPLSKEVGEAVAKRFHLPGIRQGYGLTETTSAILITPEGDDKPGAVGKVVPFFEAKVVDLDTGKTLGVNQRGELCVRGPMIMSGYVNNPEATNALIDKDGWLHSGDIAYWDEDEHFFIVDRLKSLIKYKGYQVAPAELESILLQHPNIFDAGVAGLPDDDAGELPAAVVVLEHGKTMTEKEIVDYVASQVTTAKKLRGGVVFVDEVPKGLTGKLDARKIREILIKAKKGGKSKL
A549 tox-2: counter-screen for Nrf2 inhibitors: cytotoxicity in A549 ARE cells; shares compounds with Nrf2 inh; A549 ARE-Fluc cells, cytotoxicity counterscreen; Potency, µM (highest dose often 46.1 µM), for inactives: at the highest dose activity change, negative = cytotoxicity, actives largely listed as inhibitors; 1,400 compounds, 2% hits;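 note: cells exposed to compounds for 18 to 24 hours; % is set by controls: 0 for no effect and ±100 for the full control effect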
Nrf2 ARE inh: reduces Nrf2 ARE reporter signal in A549 cells | 1,400 compounds, 74% hits | AID 720524 | A549 ARE-firefly luciferase reporter, luminescence | shares compounds with Nrf2 inh | Potency, µM (top dose mostly 46.1 µM), for the others: at the highest dose activity change, negative = inhibition, actives largely listed as inhibitors; note: % is set by controls: 0 for no effect and ±100 for the full control effect; nearly all actives have a fitted effect of over 65% in size
Numbers without * were called inactive; i = inactive; ? = inconclusive; . = not tested or not shown; [ ] = another dose, or the depositor's remark. Calls come from the whole dose curve; as a rule, active = well fitted curve in the direction sought with a large enough effect; inconclusive = small, poorly fitted or top-dose-only effect, or another doubt; inactive = no such curve, though single readings can be large; an effect the other way counts as inactive or inconclusive. Potency is the fitted concentration of half-maximal effect.

SMILES	TGFb SMAD3 inh	HepG2 tox	S2 tox	Nrf2 inh	ATXN2 expr inh	A549 tox-1	FLuc enzyme inh	A549 tox-2	Nrf2 ARE inh
Cc1cc(N/N=C/c2ccc(N(C)C)cc2)c2ccccc2n1	-17.2%	-9.3%	i	?	.	11.2%	.	.	.
CCOC(=O)CCC(=O)O[C@H]1[C@H](O[C@@H]2[C@@H](C)[C@H](O[C@H]3C[C@@](C)(OC)[C@@H](O)[C@H](C)O3)[C@@H](C)C(=O)O[C@H](CC)[C@@](C)(O)[C@H](O)[C@@H](C)C(=O)[C@H](C)C[C@@]2(C)O)O[C@H](C)C[C@@H]1N(C)C	7.4%	3.0%	i	3.8%	2.8%	1.3%	.	.	.
COc1cccc(NC(=S)N2CCC(Cc3ccccc3)CC2)c1	?	-6.3%	i	18.4µM*	-14.9%	-0.7%	.	.	.
Cc1ccc2c(c1)N(C(=O)CCC(=O)NCc1ccccn1)CC(C)O2 (centres undefined)	-19.4%	-2.2%	i	12.7%	9.1%	4.4%	.	.	.
Cc1ccc(Cn2c(C(=O)O)c(CNCc3ccc(OC(C)C)cc3)c3ccc(C)cc32)cc1	?	-106.0%	.	?	?	?	.	.	.
Cc1cc(C2=NNC(=NC3CC3)SC2)c(C)n1-c1ccccc1F	?	-47.6%	i	0.92µM*	0.282µM*	-3.8%	2.7%	-9.7%	.
Nc1c(C(=O)NCCN2CCOCC2)c2nc3ccccc3nc2n1-c1ccc2c(c1)OCO2	0.6%	1.8%	i	-23.5%	-20.6%	-5.5%	.	.	.
COc1ccc(/C=N\NC(=O)c2ccccc2Br)cc1COc1c(F)c(F)cc(F)c1F	?	-47.6%	i	5.17µM*	?	?	0.7%	-6.6%	?
COc1ccc([N+](=O)[O-])cc1N(CC(=O)NCCCOC(C)C)S(C)(=O)=O	-2.7%	-4.0%	i	18.2%	2.7%	1.5%	.	.	.
O=C(NC1CCN(Cc2ccccc2)CC1)c1ccc2c(c1)[nH]c(=O)n2Cc1ccc(F)cc1	?	-2.0%	i	4.61µM*	-26.6%	?	0.5%	-15.5%	9.2µM*
CCOC(=O)c1c(Nc2ccc(Cl)cc2)sc(/C=C2\C=Nc3ccccc32)c1O	-1.9%	-1.1%	?	1.46µM*	?	-7.4%[1.84 µM]	-27.3%	?	4.11µM*
Cc1ccc(NC(=O)c2nc[nH]c2C(=O)N[C@@H](C)c2ccccc2)cc1	?	-18.1%	?	?	?	-4.6%	.	.	.
CCN(CC)C1=CC(=[N+]2CCCC2)CC(C)(C)C1	-28.1%	-22.6%	i	8.2µM*	?	-7.5%	0.9%	-3.9%	6.51µM*
O=C(C1CCC1)N1CCc2cc(S(=O)(=O)NCc3ccc(F)cc3)ccc21	-0.5%	-4.4%	i	-16.0%	-5.8%	-2.5%	.	.	.
O=C(CNc1cc(S(=O)(=O)N2CCCC2)ccc1OCC(F)(F)F)Nc1ccc(SC(F)F)cc1	0.0%	-6.4%	?	5.17µM*	?	?	-2.6%	-18.7%	?
CC[N+](C)(CC)CCOC(=O)C(O)(c1ccccc1)C1CCCCC1 (centres undefined)	26.5%	-18.8%	i	7.31µM*	-4.4%	-4.4%	-1.2%	9.2µM*	?
CCC(=O)NC(c1ccc(OC)c(OC)c1)c1cc(Cl)c2cccnc2c1O (centres undefined)	?	-0.7%	.	5.8µM*	?	?	0.6%	-20.1%	6.51µM*
O=C(Nc1c(F)cccc1F)c1cnc(N2CCN(c3ccccn3)CC2)c2ccccc12	-24.1%	-1.9%	?	9.2µM*	?	?	-9.7%	-11.0%	?
Cc1cc(C)c2nc(C(F)(F)F)c(C#N)c(N)c2c1	2.6%	-17.0%	i	?	17.4%	-20.2%	.	.	.
CCCOc1ccc(C(=O)NNC(=S)NC(=O)c2ccccc2)cc1	-13.4%	-15.8%	i	?	.	-15.6%	.	.	.
COc1ccc(CNC(=O)c2ccc(NC(=O)N3CCSc4ncccc43)cc2)c(OC)c1	0.0%	-23.6%	.	?	.	10.2%	.	.	.
O=C(NCCSc1c[nH]c2ccccc12)c1ccc(Br)o1	2.2%	-22.6%	i	-11.7%	-17.3%	-8.6%	.	.	.
Cc1cc(C(=O)CCC(=O)NCC2COc3ccccc3O2)c(C)s1 (centres undefined)	-5.4%	-1.2%	i	2.1%	6.4%	-9.1%	.	.	.
CC(=O)c1cn(CC(=O)Nc2ccc(C)cc2)c2ccccc12	2.3%	2.2%	i	?	16.9%	-2.9%	.	.	.
CC(C)(C)c1ccc(-c2noc(CCC(=O)NCc3ccco3)n2)cc1	-16.7%	-10.5%	i	0.0184µM*	.	11.6µM*	1.2µM*	-6.3%	0.82µM*
SMILES	TGFb SMAD3 inh	HepG2 tox	S2 tox	Nrf2 inh	ATXN2 expr inh	A549 tox-1	FLuc enzyme inh	A549 tox-2	Nrf2 ARE inh
COc1cccc(NC(=O)C2(C)CCN2C(=O)CC2CCCC2)c1 (centres undefined)	-12.2%	-0.2%	i	.	3.5%	.	.	.	.
Cc1ccc(-n2c(C)cc(/C=C3\SC(=O)NC3=O)c2C)cc1	-20.1%	-1.7%	i	?	77.6%	-19.4%	.	.	.
CC(=O)c1cccc(CN2CCCC(CCC(=O)NCc3ccc(C)o3)C2)c1 (centres undefined)	-1.4%	-2.0%	i	-24.3%	-2.7%	5.0%	.	.	.
CN(Cc1ccccc1)C(=O)c1ccc(NC(=O)Cc2ccc(NC(=O)C3CCCN(C(=O)CCc4ccccc4)C3)cc2)cc1 (centres undefined)	-39.6%	-24.8%	i	2.59µM*	-12.7%	-10.9%	-10.4%	-10.9%	1.64µM*
CC(=O)OCC(=O)C1(O)CCC2C3CCC4=CC(=O)C=CC4(C)C3(F)C(O)CC21C (centres undefined)	5.5%	1.2%	?	0.0103µM*	-0.7%	-4.7%	0.6%	-2.0%	0.013µM*
C[C@]12C=CC(=O)C=C1[C@@H](F)C[C@@H]1[C@@H]2[C@@H](O)C[C@@]2(C)[C@H]1CC[C@]2(O)C(=O)CO	.	.	i	.	-1.7%	.	.	.	.
